MARV entry inh: Marburg virus entry inhibition | Marburg virus pseudotyped entry inhibition, cell reporter | Potency, µM (series often up to 37.8 µM), without a hit: top-dose activity change, negative = inhibition, usual class: inhibitors | hit rate 1.8% among 300,000; calls by dose curve; tested in HEK293 cells
VACV mCherry inh: vaccinia inhibition (mCherry reporter). Vaccinia virus mCherry reporter infection, fluorescence. Potency, µM (top dose mostly 36.5 µM), for inactives: at the highest dose activity change, negative = inhibition, usual class: inhibitors. hit rate 0.63% among 310,000. AID 720579; calls by dose curve; tested in A549 cells; note: nearly all actives have a fitted effect of over 35% in size
LASV entry inh: Lassa virus entry inhibition | Lassa virus pseudotype entry inhibition, cell reporter | Potency, µM (doses to about 37.9 µM), for the others: at the highest dose activity change, negative = inhibition, usual class: inhibitors | hit rate 1.2% among 300,000; calls by dose curve; tested in HEK293 cells; note: nearly all actives have a fitted effect of over 50% in size
VACV Venus inh: inhibitors of vaccinia virus (Venus reporter); Vaccinia virus Venus reporter expression, fluorescence; Potency, µM (titrated, usually from 36.5 µM), for the others: at the top dose activity change, negative = inhibition, actives largely listed as inhibitors; hit rate 0.46% among 330,000; AID 720580; calls by dose curve; tested in A549 cells; note: nearly all actives have a fitted effect of over 30% in size
FMDV inh: foot and mouth disease virus antiviral activity | FMDV antiviral cell-based qHTS | hit rate 1.2% among 410,000 | Potency, µM (titrated, usually from 57.9 µM), for inactives: at the top dose activity change, negative = inhibition, most hits filed as inhibitors; calls by dose curve; tested in HEK293T cells; note: read-out not given here; nearly all actives have a fitted effect of over 45% in size
* marks the source's active call; other numbers are inactive results; i = inactive; ? = inconclusive; nt = no result given; ! = not active in a repeat; [ ] = dose if it differs, or a comment. Most compounds without a hit are left out; they make up all but 3.2% or so of the library. % is set by controls: 0 for no effect and ±100 for the full control effect; potency is the fitted concentration of half-maximal effect.

SMILES | MARV entry inh | VACV mCherry inh | LASV entry inh | VACV Venus inh | FMDV inh
CCOc1ccc(C2=Nn3c(nnc3-c3ccc(OC)cc3)SC2)cc1 | 5.2µM* | nt | ? | nt | ?
Cc1cc(NCc2ccccn2)n2nc(C)c(-c3ccccc3)c2n1 | 10µM* | 5.6µM* | ? | ? | -7%
CC(Nc1cc(N2CCN(C(=O)C(C)(C)C)CC2)ccc1[N+](=O)[O-])c1ccccc1 (stereo not given) | ? | nt | 23µM* | nt | ?
O=C(COC(=O)Cc1ccccc1)Nc1ccc(SC(F)F)cc1 | nt | nt | nt | nt | -10%
O=C(Nc1ccc(Nc2ccccc2)cc1)c1ccc(Cl)c([N+](=O)[O-])c1 | nt | nt | nt | nt | -20%
COc1cc(/C=C2\SC(=S)N(CCC(=O)Nc3cccc(O)c3)C2=O)cc(OC)c1OC | ? | -7% | ? | -11% | 20µM*
CCCc1cnc2c(c1SCC(=O)Nc1ccc([N+](=O)[O-])cc1)c(=O)n(C)c(=O)n2C | nt | -11% | ? | ? | 16µM*
COc1ccc(-c2ccc(CCC(=O)O)n2CC(=O)Nc2ccccc2C)cc1 | -15%[46.1 µM] | -28% | -4% | -4% | -6%
Cc1cccc(C)c1NC(=O)c1ccc2c(c1)N(Cc1cccc(Cl)c1)C(=O)c1ccccc1S2=O (stereo not given) | ? | -17% | ? | -9% | -14%
CCOC(=O)Nc1ccc(NS(=O)(=O)c2ccc(C)cc2)cc1 | -20% | -7% | 12µM* | -23% | 42%
CCN(CC)C(=O)[C@H]1C[C@H](CC(=O)NCCCn2ccnc2)C(=O)N2CCc3c([nH]c4cc(-c5ccco5)ccc34)[C@]12C | nt | -15% | nt | -19% | -11%
Cc1ccc(C(=O)Nc2ccc(S(=O)(=O)NCc3ccco3)cc2)cc1 | -17% | nt | 22% | nt | 86%
CO[C@H]1[C@H](NC(=O)c2ccco2)c2ccccc2C12CCN(Cc1cc(Cl)ccc1O)CC2 | nt | ? | nt | -24% | -21%
CC(OC(=O)c1ccc(S(C)(=O)=O)c([N+](=O)[O-])c1)C(=O)NC1C2CC3CC(C2)CC1C3 (stereo not given) | nt | nt | nt | nt | 32µM*
C=C(C)COc1ccc(-c2[nH]ncc2-c2ccc(OC)c(OC)c2)c(O)c1 | 1.6µM* | nt | 1.3µM* | 10µM* | ?
O=C(NCCc1ccccc1)c1ccc(NCC2CCCO2)c([N+](=O)[O-])c1 (stereo not given) | 11%[46.1 µM] | -14% | ? | -11% | 65%
O=[N+]([O-])c1c(NCCCO)cc(Sc2nc3ccccc3s2)c2nonc12 | ? | nt | -26% | nt | ?
CC(Oc1ccccc1)C(=O)Nc1nc(-c2ccccn2)cs1 (stereo not given) | -14%[46.1 µM] | 7.1µM* | -19% | ? | -21%
CC(C)(Oc1ccc(Cl)cc1)C(=O)Nc1nc2ccc(S(C)(=O)=O)cc2s1 | -13%[46.1 µM] | i | 18%[46.1 µM] | -10% | -18%
Cc1ccc2[nH]cc(C(=O)CCl)c2c1 | ? | ? | ? | -25% | 11µM*
O=C(CSC1=NCCN1)Nc1ccccc1[N+](=O)[O-] | -19%[46.1 µM] | ? | -23% | -5% | ?
N#Cc1c(Br)n(C2OC(CO)C(O)C2O)c2ncnc(N)c12 (stereo not given) | ? | ? | ? | 13µM* | 8%
C=CCNC(=O)N1C2=NC(C(=O)OC)=C(C(=O)OC)[C@@H]3N(C)c4ccccc4[C@]23C[C@H]1CO | -31%[14.2 µM] | nt | ? | nt | nt
O=C1c2ccccc2C(=O)c2c(Nc3ccc(CCO)cc3)ccc(O)c21 | 5% | -12% | nt | -17% | -22%
Cc1ccc2nc(NC(=O)C3CCN(S(=O)(=O)c4cccnc4)CC3)sc2c1 | nt | ? | nt | -28% | ?
SMILES | MARV entry inh | VACV mCherry inh | LASV entry inh | VACV Venus inh | FMDV inh
CC(=O)N1CCN(C(=O)CCc2nc3ccccc3c(=O)[nH]2)CC1 | 21% | nt | 15% | nt | -25%
CCOc1ccc(S(=O)(=O)n2cnc3cc(C)c(C)cc32)cc1 | 21µM* | ? | ? | ? | ?
COc1cccc(S(=O)(=O)NCc2ccc(C(=O)Nc3ccc(Cl)c(Cl)c3)cc2)c1 | ? | nt | -15% | ? | ?
C[C@@H](CN(C)C)CN1c2ccccc2CCc2ccccc21 | 13µM* | nt | nt | nt | nt
Nc1nc2ccccc2n1CCOc1ccccc1Cl | 11µM* | nt | -10% | ? | ?
CC(OC(=O)C1CCN(S(=O)(=O)c2ccc(C(C)(C)C)cc2)CC1)C(=O)N1CCOCC1 (stereo not given) | ? | -14% | -1% | -3% | -14%
CCN(CC(=O)Nc1ccccc1OC)C(=O)c1ccc(NS(=O)(=O)c2ccc(C(C)=O)cc2)cc1 | 4%[46.1 µM] | -8% | 0% | -6% | 158µM*
O=C(CSC1=NCCN1)Nc1cccc([N+](=O)[O-])c1 | ? | -21% | -9% | -17% | 18µM*
O=C(NCCCN1CCCC1=O)C1CCC(CNS(=O)(=O)c2ccc(Cl)cc2)CC1 (stereo not given) | nt | -10%[7.34 µM] | nt | -10%[7.34 µM] | -8%
Cc1nn(C(C)(C)C)c(C)c1/C=N/OC(=O)Nc1ccc(Cl)c(Cl)c1 | nt | nt | nt | nt | 0.32µM*
Cc1nn(-c2ccccc2)c(Cl)c1/C=C(\C#N)C(=O)NC(C)C | -5% | -3% | -25% | 5% | 25µM*
Cc1cc(C)n(-c2ccc(C(=O)Nc3ccc(S(=O)(=O)NCc4ccco4)cc3)cc2)n1 | 13µM*! | ? | ? | ? | ?
CN(C)c1nc2c(N)ncnc2n1[C@H]1O[C@@H](CO)[C@H](O)[C@@H]1O | 17%[46.1 µM] | i | -11%[46.1 µM] | -11% | 5%
COc1ccc([C@H]2CC(=O)C=C(c3cccc(C(C)C)c3)C2)cc1OC | nt | ? | nt | ? | 25µM*
CC(=O)/C(C#N)=C1\NC(=O)[C@@H](Cc2ccccc2)S1 | 2.5µM* | nt | nt | nt | nt
Cc1ccc(C2CC(c3ccc(F)cc3)Nc3nc(N)nn32)cc1 (stereo not given) | 10% | -11% | 5% | -15% | -14%
N=c1n(CC(=O)c2ccc([N+](=O)[O-])cc2)c2ccccc2n1Cc1ccccc1 | ? | i | ? | -13% | -15%
CC(C)c1ccc(NC(=O)c2csnn2)cc1 | ? | nt | 9.2µM* | nt | -2%
Cn1c(=O)n(C)c2cc([N+](=O)[O-])c(N3CCN(C(=O)c4ccccc4Br)CC3)cc21 | ? | i | ? | -18% | 16µM*
CN(c1ccc(C(=O)NCCSC(C)(C)C)cc1)S(=O)(=O)c1ccccc1 | -17% | i | 23µM* | -17% | 23%
Cc1ccccc1NS(=O)(=O)c1cc(C(=O)NCCSC2CCCCC2)ccc1C | ? | -17% | 8.2µM* | -13% | nt
C=CC1(O)C(OC)=CC2C(=O)C1C(c1ccccc1)C2C (stereo not given) | 14%[14.2 µM] | nt | ? | nt | nt
COc1ccc(NC(=O)CSc2c3c(nc4ccccc24)CCCC3)c(OC)c1 | ? | -13% | ? | -24% | 35µM*
Cc1c(NS(=O)(=O)c2cccc(C(=O)OCC(=O)c3ccc(Cl)cc3)c2)c(=O)n(-c2ccccc2)n1C | -16% | -1% | -15% | -11% | -21%
CCOC(=O)NNc1ccc2nonc2c1[N+](=O)[O-] | 11µM* | i | ? | 0% | -25%
CC(C)(C)NCC(O)CON=C1c2ccccc2-c2ccccc21 (stereo not given) | 10µM* | ? | nt | ? | ?
O=C(CSc1n[nH]c(=O)[nH]c1=O)N/N=C/c1ccccc1 | -1% | -8% | 0% | -1% | -5%
CC(C)(C)NCC(O)C1=C(Cl)CCCC1 (stereo not given) | 15% | nt | nt | nt | nt
